In ChEMBL document CHEMBL3988442, “University of Dundee, Small-Polar-MMV Screening Library” (2021):
In all, about 38,000 compounds went through this assay and about 1,200 (3.2%) showed an effect of 50% or more. The median lay at about -58%. Shown is part of a subset that was picked to be rich in strong results.

The compounds below were run on Plasmodium falciparum (assay: Calibr Malaria Delayed Death Assay SOP). Conditions: concentration 4.99e-06 (unit not given; other assays of the set use mol/L).
Type: functional, organism-based
Set-up: scale not given: in the data most compounds retested in dose-response had high values

| SMILES | Percent Effect |
| --- | --- |
| Cc1cnc(C(=O)N2CCCC(n3cccn3)C2)cn1 (stereo unspecified) | -66.69% |
| O=C(c1cn(-c2ccccc2Cl)nn1)N1CCN(CCO)CC1 | -52.43% |
| COc1cccc(CN2CCCC2c2cccc(F)c2)c1OC (stereo unspecified) | 53.66% |
| COc1ccc(N2CCN(Cc3noc(CC(C)C)n3)C(C)C2=O)cc1 (stereo unspecified) | -89.75% |
| CN(Cc1ccco1)[C@@H]1CN(Cc2ccc(F)cc2)[C@@H]2CCCO[C@H]12.O=C(O)C(F)(F)F.O=C(O)C(F)(F)F | 54.29% |
| O=C(NC1CC1)c1cc2c(s1)CCN2C(=O)C1CC1 | -64.25% |
| CN1CCN(C(=O)C2CN(Cc3cc4ccccc4o3)CCN2)CC1 (stereo unspecified) | -105.5% |
| O=C(Nc1cn[nH]c1)NC1CCN(c2ccccc2OC(F)F)C1 (stereo unspecified) | -124.3% |
| CSCCC(NC(=O)c1nc(SC)ncc1Cl)C(=O)O (stereo unspecified) | -13.47% |
| O=C(CN1CCCC1Cn1cncn1)NCC1(c2ccccc2)CC1 (stereo unspecified) | -28.68% |
| O=C(c1ccco1)N1CC(S(=O)(=O)c2ccc(Cl)cc2)C1 | -88.3% |
| COCC(=O)N1C[C@H](N(C)Cc2cncnc2)[C@H]2OCCC[C@H]21 | -24% |
| Cc1cc(C)n(C2CN(CC(=O)N(C)Cc3ccco3)C2)n1 | -70.44% |
| COc1cc(CNc2cc(N3CCCC3CO)ncn2)ccn1 (stereo unspecified) | -84.2% |
| COc1cnc(N2CCN(C)CC2)nc1-c1ccnn1C | -14.56% |
| Cc1ccc(NC2CCN(C(=O)COc3cccc(F)c3)CC2)nn1 | -0.3434% |
| CN1CCN(Cc2nnc(C3CCN(C(CO)CO)CC3)n2C)CC1 | -107% |
| CC(Nc1cnn(C)c(=O)c1Cl)c1ccc(F)c(F)c1 (stereo unspecified) | -61.95% |
| CCn1c(N)nc2cc(C(=O)NCCc3ccccc3F)cnc21 | -271.4% |
| Cc1nnc(N2CC[C@@H](OCC3CC3)[C@@H](Cc3ccccc3)C2)s1.O=C(O)C(F)(F)F | 84.3% |
| N[C@@H](C(=O)N1CCN(c2ccccc2Cl)C(=O)C1)c1ccccc1 | -16.48% |
| COCCN1C[C@@H]2[C@@H](OC)CCN(Cc3ccc(C)o3)[C@@H]2C1.O=C(O)C(F)(F)F.O=C(O)C(F)(F)F | 3.217% |

| SMILES | Percent Effect |
| --- | --- |
| COC[C@@]12CCO[C@@H]1CCN(C(=O)CCc1ccccc1Cl)C2 | -39.1% |
| O=C(Cn1ccc2sccc2c1=O)NC1CCCCC1 | -23.53% |
| COc1ccc(C[C@H]2CN(c3nnc(C)s3)CC[C@H]2OC)cc1.O=C(O)C(F)(F)F | -6.177% |
| OC(CNC1CCOCC1)c1cccc(OCc2ccccc2)c1 (stereo unspecified) | 51.28% |
| OCC1(O)CCN(Cc2ccc(C3CCCCO3)o2)CC1 (stereo unspecified) | -16.13% |
| CN1CCO[C@@H]2CN(S(=O)(=O)c3cccs3)CC[C@@H]2C1.O=C(O)C(F)(F)F | -26.8% |
| O=C1CCCN1CCC1CCN(C2CCC3(CCNCC3)CC2)CC1 | -113.8% |
| Cc1csc(C2CCCCN2C(=O)COCc2nc(C)no2)n1 (stereo unspecified) | -74.6% |
| COc1ccc(C(=O)c2cnc(C(C)C)n2C)cc1 | -137.4% |
| COCCCN1CC2(CCCN(c3ncc(Cl)cc3F)C2)CCC1=O (stereo unspecified) | -81.54% |
| COc1ccc2c(=O)ccn(CC(=O)O)c2c1 | -41.24% |
| COc1ccc(F)c(CN2CC(=O)N(c3ccccc3C)CC2C)c1 (stereo unspecified) | 6.943% |
| Cn1cc(C2CCCN2C(=O)c2cnc(-c3ncccn3)s2)cn1 (stereo unspecified) | -23.4% |
| Cc1nc(C)c(C)c(N2CCC3(CCN(C)C3)C2)n1 (stereo unspecified) | 18.67% |
| CCC(=O)N1CCC2(C=C(C(=O)N(C)C)c3ccccc32)CC1 | -96.59% |
| CC1CN(CC2CCCCC2)CCN1c1ccc2nncn2n1 (stereo unspecified) | 13.91% |
| N#CCCN(Cc1ccco1)C(=O)CN1CCCC1c1cccs1 (stereo unspecified) | 2.269% |
| CCS(=O)(=O)CC(=O)NCC1(c2c(F)cccc2F)CCCC1 | -98.46% |
| COCCN1CCCCC12CC(=O)N(c1cccc(C#N)c1)C2.O=C(O)C(F)(F)F (stereo unspecified) | -143.4% |
| COCCN1CCCC1c1cccc2c1OCCO2 (stereo unspecified) | -6.29% |
| CN1CCC(N(C)C[C@H]2CC[C@@H](Cc3ccc4occc4c3)O2)CC1 | 85.36% |
| Cn1ccnc1CN1CC2(CCN(Cc3ccncc3)C2)C1 | -45.53% |

| SMILES | Percent Effect |
| --- | --- |
| CC(C)Oc1ccc(C(O)CNCc2ccccc2C(F)(F)F)cc1 (stereo unspecified) | 82.7% |
| OC1(CN2CCCC2)CCCN(Cc2cnc(-c3ccco3)nc2)C1 (stereo unspecified) | -86.93% |
| CN1CCO[C@@H]2CN(S(=O)(=O)c3ccccc3F)CC[C@@H]2C1.O=C(O)C(F)(F)F | 48.77% |
| CCOCc1nc2c(c(N(C)Cc3ccsc3)n1)CCNCC2 | 63.06% |
| Cn1cnc(C(=O)N2CC3(CCN(S(=O)(=O)c4ccccc4)C3)C2)c1 | 9.335% |
| CNC(=O)CCN1CCCC1c1ccccc1Br (stereo unspecified) | -26.77% |
| NC(=O)CN(Cc1ccc(Br)cc1)C(=O)c1cccnc1 | -140.6% |
| CC(C)COCCCNC(=O)c1cccnc1N1CCOCC1 | -144.5% |
| O=C(CCNS(=O)(=O)c1ccc(F)cc1)NCc1ccoc1 | -96.77% |
| CC(NC(=O)Cc1ccccc1F)(C(N)=O)c1cccc(Cl)c1 (stereo unspecified) | -10.09% |
| CN1CCN(c2ccccc2NC(=O)c2ccco2)CC1 | 31.7% |
| CCN(CC)C(=O)c1ccc(-n2ncc(C#N)c2N)cc1 | -24.17% |
| Fc1cccc(N2CCCC3(CN(Cc4nccs4)CCO3)C2)c1.O=C(O)C(F)(F)F.O=C(O)C(F)(F)F (stereo unspecified) | -4.725% |
| c1ccc(-c2cc(CN3CCCCCC3c3ccco3)on2)nc1 (stereo unspecified) | -88.84% |
| O=C(CSc1ccccn1)N1CCC(OCc2cccnc2)CC1 | -154% |
| O=C(NCC1(O)CCSC1)c1cccc(-n2cccn2)c1 (stereo unspecified) | -128.5% |
| CC(C1CCN(Cc2ccc(N(C)C)nc2)CC1)N1CCOCC1 (stereo unspecified) | -9.646% |
| CC(C)NC(=O)[C@@H]1C[C@H]2NCC[C@H]2O1.Cl | -114.2% |
| Cc1cc(NC(=O)CN2CCCC2c2noc(C(C)C)n2)no1 (stereo unspecified) | -88.6% |
| COc1cccc(CNCc2ccccc2Cl)c1O | 76.29% |
| O=C(Cn1nc(Br)nc1Br)N1CCCCC1 | -129.7% |
| CC(C)CC(NCc1ccsc1)c1ccccn1 (stereo unspecified) | 58.77% |
